Screens (PubChem BioAssay)
Sampled rows, rich in hits. Any-hit rate of the full collection: about 7.2%.
NIH3T3 tox = NIH 3T3 cell cytotoxicity. NIH 3T3 viability, CellTiter-Glo ATP luminescence, 48-72 h. Potency, µM (top dose mostly 96.7 µM), for inactives: top-dose activity change, negative = cytotoxicity, usual class: inhibitors. 4.3% of 94,000 active; note: % is set by controls: 0 for no effect and ±100 for the full control effect; nearly all actives have a fitted effect of over 55% in size
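ATP-dependent luminescence (CellTiter-Glo) served as the viability signal for NIH 3T3 cells treated with compound for 48 or 72 hr at 37 °C.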
SNCA expr inhib = reduces expression of the alpha-synuclein gene; HEK-293 SNCA-luciferase knock-in, luminescence, 24 h; Potency, µM (highest dose often 57.2 µM), for inactives: at the highest dose activity change, negative = inhibition, most hits filed as inhibitors; 0.17% of 140,000 active; AID 1671194;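 note: plate controls were DMSO cells for no effect and cell-free wells for full effect; nearly all actives have a fitted effect of over 45% in size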
FLuc inh-1 = blocks purified firefly luciferase enzyme activity; AID 1347043; purified P. pyralis luciferase, luminescence, biochemical; 2.5% of 76,000 active; P08659; Potency, µM (series often up to 115 µM), actives largely listed as inhibitors; note: % is set by controls: 0 for no effect and ±100 for the full control effect; nearly all actives have a fitted effect of over 65% in size
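Luminescence read by CCD imaging after purified firefly luciferase (10nM final) was added to substrate buffer holding 10uM D-luciferin and 10uM ATP, pH 7.5, pre-dosed with compound.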
HEK293 viab = reduces viability of HEK-293 SNCA reporter cells; 0.12% of 150,000 active; Potency, µM (series often up to 57.1 µM), without a hit: top-dose activity change, negative = cytotoxicity, hits mostly cytotoxic; HEK-293-SNCA-luc viability, GF-AFC fluorescence, 24 h;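 note: 0% = DMSO-treated cells and -100% = medium-only wells without cells; nearly all actives have a fitted effect of over 30% in size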
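HEK-293-SNCA-luc cells (1500/well) plated 24 h, then exposed 24 h to a dilution series; GF-AFC added 30 min at 37C, fluorescence 405/540 nm; normalised to medium-only and DMSO wells, Hill fit.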
NPR1 antag = blocks ANP-stimulated signaling of human Npr1 receptor | P16066 | HEK293 hNpr1 GloSensor cGMP, ANP-stimulated luminescence | Potency, µM (top dose mostly 46.3 µM), for inactives: at the top dose activity change, negative = inhibition, most hits filed as inhibitors | 1.6% of 76,000 active | AID 1347048; calls by dose curve; note: % is set by controls: 0 for no effect and ±100 for the full control effect; nearly all actives have a fitted effect of over 60% in size
Target sequence (P16066 whole entry, looked up): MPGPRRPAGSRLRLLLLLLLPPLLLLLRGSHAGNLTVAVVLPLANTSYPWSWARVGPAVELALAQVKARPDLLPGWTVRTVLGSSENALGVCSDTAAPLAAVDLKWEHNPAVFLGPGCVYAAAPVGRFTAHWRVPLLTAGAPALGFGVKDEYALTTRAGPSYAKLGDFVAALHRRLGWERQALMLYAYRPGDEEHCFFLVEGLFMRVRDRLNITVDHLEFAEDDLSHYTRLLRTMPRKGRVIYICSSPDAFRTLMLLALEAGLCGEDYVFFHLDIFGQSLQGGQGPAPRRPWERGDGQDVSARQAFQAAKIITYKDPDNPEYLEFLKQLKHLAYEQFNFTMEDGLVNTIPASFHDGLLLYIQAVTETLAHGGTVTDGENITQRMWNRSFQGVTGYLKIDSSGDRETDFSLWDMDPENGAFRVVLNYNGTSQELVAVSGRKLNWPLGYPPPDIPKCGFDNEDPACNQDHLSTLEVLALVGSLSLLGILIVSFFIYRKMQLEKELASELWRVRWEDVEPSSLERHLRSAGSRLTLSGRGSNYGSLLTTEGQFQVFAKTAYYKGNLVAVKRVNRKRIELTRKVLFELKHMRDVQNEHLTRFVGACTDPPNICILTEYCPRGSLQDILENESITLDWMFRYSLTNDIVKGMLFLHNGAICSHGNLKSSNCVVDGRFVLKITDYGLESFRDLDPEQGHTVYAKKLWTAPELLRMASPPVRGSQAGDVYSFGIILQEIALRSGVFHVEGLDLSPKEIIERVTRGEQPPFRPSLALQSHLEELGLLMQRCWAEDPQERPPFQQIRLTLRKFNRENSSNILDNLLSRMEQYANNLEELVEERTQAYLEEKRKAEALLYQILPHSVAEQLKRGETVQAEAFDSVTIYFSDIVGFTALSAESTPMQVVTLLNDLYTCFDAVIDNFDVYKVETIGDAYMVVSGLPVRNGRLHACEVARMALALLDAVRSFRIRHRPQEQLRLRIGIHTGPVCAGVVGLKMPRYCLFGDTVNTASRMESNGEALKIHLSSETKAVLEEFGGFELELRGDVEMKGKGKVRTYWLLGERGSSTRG
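HEK293 cells stably expressing human Npr1 and cGMP GloSensor pGS-40F, loaded 2 h with 2% GloSensor reagent, given compound 30 min at room temperature. Luminescence read before and 20 min after 0.1 nM hNppA.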
HEK cytotox = cytotoxic compounds in HEK 293 cells. HEK 293 viability, ATP luminescence (CellTiter-Glo), 48-72 h. Potency, µM (highest dose often 115 µM), without a hit: at the highest dose activity change, negative = cytotoxicity, usual class: inhibitors. 6.6% of 94,000 active. AID 1345083; note: % is set by controls: 0 for no effect and ±100 for the full control effect; nearly all actives have a fitted effect of over 60% in size
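Luminescence from cellular ATP, measured with CellTiter-Glo, indicates HEK 293 viability. Cells plated at 250 cells/well are treated with compound for 48 or 72 hr at 37 degree Celsius before reagent addition.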
FLuc SDR -ATP = stabilizes firefly luciferase without ATP. shares compounds with FLuc inh-1. Purified FLuc-C-HiBiT, Nano-Glo HiBiT luminescence, no ATP. Potency, µM (series often up to 32.7 µM), for inactives: at the top dose activation (signal gain), actives largely listed as activators. 7.8% of 1,300 active. AID 1963318; note: nearly all actives have a fitted effect of over 55% in size
FLuc SDR ATP = firefly luciferase binding stabilization, ATP added; shares compounds with FLuc inh-1; purified FLuc-C-HiBiT + ATP, HiBiT complementation luminescence; Potency, µM (doses to about 32.7 µM), without a hit: top-dose activation (gain of signal), hits mostly activators; 8.7% of 1,300 active; AID 1963319;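 note: signal reports ligand binding via conformational change of the enzyme rather than luciferase catalysis; % of control where 0% means no effect; nearly all actives have a fitted effect of over 55% in size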
FLuc inh-2 = firefly luciferase enzyme inhibition; shares compounds with FLuc inh-1; purified FLuc-C-HiBiT enzyme, luciferin luminescence; Potency, µM (highest dose often 32.7 µM), inactives show at the highest dose activity change, negative = inhibition, usual class: inhibitors; 42% of 1,300 active; AID 1963320; note: % is set by controls: 0 for no effect and ±100 for the full control effect; nearly all actives have a fitted effect of over 70% in size
Starred values were filed as active, the others as inactive; i = inactive; ? = inconclusive; . = no result given; [ ] = dose if it differs, or a comment. Unless noted, calls come from the whole dose curve; as a rule, active = well fitted curve in the direction sought with a large enough effect; inconclusive = small, poorly fitted or top-dose-only effect, or another doubt; inactive = no such curve, though single readings can be large; an effect the other way counts as inactive or inconclusive. Potency is the fitted concentration of half-maximal effect.

SMILES	NIH3T3 tox	SNCA expr inhib	FLuc inh-1	HEK293 viab	NPR1 antag	HEK cytotox	FLuc SDR -ATP	FLuc SDR ATP	FLuc inh-2
O=C(Cn1nc2c(cc1=O)CCCCC2)Nc1nccs1	-12%	59%	i	-16%	2%	2%	.	.	.
CCOc1cccc(NC(=O)CSc2ncc(-c3ccccc3)[nH]2)c1	.	2%	.	10%	.	.	21%	14%	-16%
COc1ccc(CNC(=O)Nc2cccc(-c3ccc(N4CCOCC4)nn3)c2)cc1	-29%	-28%	0.89µM*	3%	-29%	?	?	?	2µM*
CCCN[C@H]1C[C@@H](Cc2cc(COc3ccccc3)on2)C1(C)C	?	6%[87.6 µM]	i	3%[87.6 µM]	-5%[70.6 µM]	?	.	.	.
COC(=O)[C@@H]1C[C@H](NC(=O)c2ccc(Oc3ccccc3)cc2)CN1C	-22%	69%	14µM*	-11%	-1%	-26%	16%	12%	?
Cc1ccc(CSc2nc3cccnc3n2Cc2ccc(C(=O)NCc3ccco3)cc2)cc1	.	6%	.	-15%	.	.	3.9µM*	?	0.62µM*
COc1ccc(-c2cc(-c3ccc(N4CCOCC4)nc3)cn3cncc23)cn1	?	-5%[87.6 µM]	?	2%[87.6 µM]	-1%[70.6 µM]	?	.	.	.
CCC1Oc2ccc(NC(=O)Cc3cccc(OC)c3)cc2CN(Cc2ccc3c(c2)OCO3)C1=O (configuration not stated)	?	10%	i	10%	-22%	?	.	.	.
O=C(Nc1ccc(S(=O)(=O)N2CCC(c3nc4ccccc4s3)CC2)cc1)c1ccc(F)cc1	.	22%	.	1%	.	.	.	.	.
COC[C@@H]1CN(C(=O)CCc2ccccc2)C[C@H]1c1ccccn1	-9%	-17%	.	3%	.	i	.	.	.
C=CCn1nc(C(=O)N2CCOCC2)c2c1CCC(NCC1(c3ccccc3)CCOCC1)C2 (configuration not stated)	0%	6%	i	0%	3%	-1%	.	.	.
Cc1cc(C)cc(NC(=O)c2ccc3c(c2)N(C)C2CCCCCN2C3=O)c1 (configuration not stated)	-25%	?	i	4%[12.5 µM]	0%	?	.	.	.
Brc1ccc(-c2cn3cc(Cc4ccccc4)sc3n2)cc1	.	80%	.	2%	.	.	22%	15%	?
O=C(c1ccncc1)N1CCC(Oc2ccc(-c3noc(-c4ccccc4)n3)cc2)C1 (configuration not stated)	?	-12%	14µM*	-13%	14µM*	?	16%	14%	?
CC(C)(C)c1nnc([C@H]2CCN(C(=O)CCC(=O)O)C2)o1	i	2%[87.6 µM]	i	2%[87.6 µM]	-2%[70.6 µM]	i	.	.	.
COc1ccc2[nH]c3c(c2c1)CCN(C)C31CCN(C(=O)c2ccccc2)CC1	?	16%	i	7%[12.5 µM]	9%	?	.	.	.
O=C(NCc1ccccc1Cl)C1CCN(C(=O)c2ncn3c2COC(c2ccccc2)C3)CC1 (configuration not stated)	1%	54%	14µM*	13%	-14%	13%	12%	?	?
OCc1ccnc(-c2ccc(-c3ccn[nH]3)cc2)c1	-14%	32%	10µM*	3%	5µM*	0%	23%	?	?
CC(=O)NCC(=O)N1CCC(N2C(=O)C(OCC3CC3)C23CCCCC3)CC1 (configuration not stated)	-6%	-5%	i	-8%	3%	3%	.	.	.
Cc1ncccc1C(=O)N1CCC(Oc2ccc(-c3noc(-c4ccccc4)n3)cc2)C1 (configuration not stated)	?	17%	7.1µM*	-27%	11µM*	?	19%	13%	?
